About 930 (72%) of roughly 1,300 compounds were called active. The set was probably picked from earlier hits. A selection follows. Results with a measured potency or affinity are listed apart. Unmarked numbers belong to inactive results.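 Rule for the calls: active = fitted curve reaches 40% activation signal increase at or below the top valid tested concentration in every replicate test; inconclusive = replicate tests disagree in their calls; inactive = all replicate tests inactive, including effects opposite the expected signal rise.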

The text below walks through data of PubChem BioAssay AID652053 (Broad Institute, 2013).

The nature of the assay: suppression of miR-122 activity, Renilla luciferase sensor – cell-based, Huh7 psiCHECK-miR122, cherry-pick, dose response (AID 652053). Particulars: Huh7 psiCHECK-miR122 Renilla luciferase reporter, 48 h; series mostly up to 35 µM; activation (miR-122 inhibition): at the top concentration.
With `C[C@H]1CN([C@@H](C)CO)C(=O)Cc2cc(NC(=O)Nc3cccc4ccccc34)ccc2O[C@@H]1CN(C)C(=O)NC1CCCCC1`, the “activation (miR-122 inhibition)” value is -0.862%.

In the case of `COC(=O)c1sccc1NC(=S)Nc1ccc(F)cc1`, the “activation (miR-122 inhibition)” value is 3.83%.

Turning to `CCC1(c2ccc(F)cc2)NC(=O)N(CC(=O)Nc2ccc(-c3nc4ccc(C)cc4s3)cc2)C1=O` (stereo not given), the “activation (miR-122 inhibition)” value was -7.83%.

Take `COc1ccc(CCNC(=O)COC(=O)Cn2cnc3ccccc3c2=O)cc1`: the “activation (miR-122 inhibition)” value is -8.09%.

`Cc1ccc(Nc2nc(C(=O)NCc3ccco3)cs2)cc1`: the “activation (miR-122 inhibition)” value is -0.096%.

For the compound `O=c1c2c(nc3nc(SCc4ccccc4)[nH]n13)CCC2`, the “activation (miR-122 inhibition)” value is 4.6%.

For `Cc1ccc(CSc2nnc(-c3cccnc3)o2)cc1`, the “activation (miR-122 inhibition)” value is -6.16%.

As for `CN(C[C@H]1N[C@@H](CO)[C@H]1c1ccc(-c2cccc(F)c2)cc1)S(C)(=O)=O`, the “activation (miR-122 inhibition)” value was -17%.

In the case of `C[C@@H]1CN([C@H](C)CO)C(=O)c2cccc(NS(=O)(=O)c3ccccc3)c2O[C@H]1CN(C)Cc1ccc(C(=O)Nc2ccccc2N)cc1`, the “activation (miR-122 inhibition)” value was -2.83%.

As to `C[C@H]1CN([C@@H](C)CO)C(=O)c2cccc(NS(=O)(=O)c3ccccc3)c2O[C@H]1CN(C)Cc1ccc(C(=O)Nc2ccccc2N)cc1`, the “activation (miR-122 inhibition)” value was 36.4% [at 28.5 µM].

For `CCCCC(O)(CCCC)C(=O)NN(C(=O)OC)c1ccccc1`, the “activation (miR-122 inhibition)” value was -6.47%.

In the case of `COc1ccc(C(=O)N[C@H](C(=O)Nc2nc3ccccc3[nH]2)C(C)C)cc1`, the “activation (miR-122 inhibition)” value is 15.5%.

As for `CC(=O)N1[C@H](CNC(=O)C2CC2)[C@H](c2ccc(-c3ccccc3)cc2)[C@@H]1CO`, the “activation (miR-122 inhibition)” value is 1.49%.

Turning to `O=C(N/N=C/c1cccc(F)c1)c1csc2c1CCCC2`, the “activation (miR-122 inhibition)” value was -4.34%.

With `CN1c2ccc(-c3cccc(F)c3)cc2[C@H]2[C@H](CCN2C(=O)C2CC2)[C@H]1CO`, the “activation (miR-122 inhibition)” value was 10% [at 30 µM].

`CC(C)NC(=O)N1[C@H](CO)[C@@H]2c3ccccc3N(C(=O)c3ccccc3F)C[C@@H]21`: the “activation (miR-122 inhibition)” value is -8.81%.

Turning to `O=C(NC[C@H]1N[C@H](CO)[C@H]1c1ccccc1)c1ccccc1F`, the “activation (miR-122 inhibition)” value was 5.44%.

For the compound `CC(C)NC(=O)N1CC[C@@H]2[C@@H](CO)N(C)c3ccc(-c4cccc(F)c4)cc3[C@@H]21`, the “activation (miR-122 inhibition)” value is 15.3% [at 30 µM].

For `C[C@@H]1CN([C@@H](C)CO)C(=O)c2cccc(NC(=O)C3CCOCC3)c2O[C@@H]1CN(C)Cc1ccc2c(c1)OCO2`, the “activation (miR-122 inhibition)” value is 0.015%.

With `C[C@@H]1CN([C@H](C)CO)C(=O)c2cccc(NC(=O)C3CCOCC3)c2O[C@H]1CN(C)Cc1ccc2c(c1)OCO2`, the “activation (miR-122 inhibition)” value is 4.98%.

As for `C[C@@H]1CN([C@H](C)CO)C(=O)c2cccc(NC(=O)C3CCOCC3)c2O[C@@H]1CN(C)Cc1ccc2c(c1)OCO2`, the “activation (miR-122 inhibition)” value was -9.26%.

As for `C[C@@H]1CN([C@@H](C)CO)C(=O)c2cccc(NC(=O)C3CCOCC3)c2O[C@H]1CN(C)Cc1ccc2c(c1)OCO2`, the “activation (miR-122 inhibition)” value was 6.54%.

For the compound `Cc1c(C(=O)Nc2ccccn2)oc2ccccc12`, the “activation (miR-122 inhibition)” value is -5.01%.

Consider `Cc1ccccc1N(C(=O)CCCC(=O)Nc1ccccn1)C(C(=O)NC1CCCC1)c1ccc(O)cc1` (stereo not given), for which the “activation (miR-122 inhibition)” value is 27.4%.

With `O=C(NCCCN1CCN(Cc2ccccc2)CC1)c1nnc(Cc2c(F)cccc2Cl)o1`, the “activation (miR-122 inhibition)” value is -15.8%.

Turning to `COC(=O)c1c(NC(C)=O)sc(Cc2ccccc2)c1C`, the “activation (miR-122 inhibition)” value was -7.43%.

Take `O=C(Nc1ccccn1)c1cccc(S(=O)(=O)N2CCOCC2)c1`: the “activation (miR-122 inhibition)” value was -7.05%.

Take `CCC(=O)N1[C@H](CNC(=O)COC)[C@@H](c2ccc(-c3ccccc3)cc2)[C@@H]1CO`: the “activation (miR-122 inhibition)” value is -7.61%.

With `Cc1ccc(S(=O)(=O)NCCC(=O)Oc2ccc3ccc(=O)oc3c2)cc1`, the “activation (miR-122 inhibition)” value is -5.43%.

Take `Cc1ccc2[nH]c(CNC(=O)C3CCCCC3)cc2c1`: the “activation (miR-122 inhibition)” value is 18.1%.

In the case of `C[C@@H]1CN([C@@H](C)CO)C(=O)Cc2cc(NC(=O)Nc3cccc4ccccc34)ccc2O[C@H]1CN(C)C(=O)NC1CCCCC1`, the “activation (miR-122 inhibition)” value was -1.72%.

As to `Cc1ccc(OCC(=O)Nc2cccc3c2CCCC3)cc1C`, the “activation (miR-122 inhibition)” value is -7.15%.

In the case of `COc1ccc(/C=N/NC(=O)COc2ccccc2-c2ccccc2)cc1`, the “activation (miR-122 inhibition)” value was 41.9%.

`CCOc1ccc(N2C(=O)Nc3ccccc3C2(O)C(=O)NCc2ccc3c(c2)OCO3)cc1` (stereo not given): the “activation (miR-122 inhibition)” value is -15.3%.

As for `Cc1cc(Cl)c(S(=O)(=O)N2CCCCCC2)cc1OCC(=O)NC1CCCCC1`, the “activation (miR-122 inhibition)” value is -10.7%.

Take `c1ccc(CSc2nnc(-c3cccnc3)o2)cc1`: the “activation (miR-122 inhibition)” value was -14.5%.

Take `C=CC(C)n1c(Br)nc2c1c(=O)[nH]c(=O)n2C` (stereo not given): the “activation (miR-122 inhibition)” value is -9.83%.

`CS(=O)(=O)N(CC(=O)Nc1cccc(F)c1)c1cccc([N+](=O)[O-])c1`: the “activation (miR-122 inhibition)” value was -3.67%.

Regarding `Cc1c(-c2ccccc2)cn2c1-c1ccc(C)n1CC2`, the “activation (miR-122 inhibition)” value was -6.24%.

As to `O=C(CN1CCOCC1)Nc1cc(Cl)ccc1Cl`, the “activation (miR-122 inhibition)” value was -6.17%.

Regarding `CCn1c(CCNC(=O)c2ccc(OC)cc2)nnc1SCC(=O)Nc1ccccc1F`, the “activation (miR-122 inhibition)” value was -10.9%.

For `COc1cc(OC)c(-c2nc3cnccc3n2C)cc1OC`, the “activation (miR-122 inhibition)” value is -11.9%.

Turning to `COC(=O)c1[nH]c2c(c1C)C(=O)CC(c1ccccc1)C2` (stereo not given), the “activation (miR-122 inhibition)” value is 24.6%.

For the compound `CCOC(=O)c1[nH]c2c(c1C)C(=O)CC(c1ccco1)C2` (stereo not given), the “activation (miR-122 inhibition)” value was 32.4%.

Consider `CCC(=O)N1[C@H](CO)[C@H](c2ccccc2)[C@@H]1CN(CC)C(=O)c1cccc(F)c1`, for which the “activation (miR-122 inhibition)” value was 1.39%.

On to `Cc1ccc(NCc2nnc(SCC(=O)Nc3ccccc3)n2CC2CCCO2)c(C)c1` (stereo not given), for which the “activation (miR-122 inhibition)” value is 25%.

Take `CC1CCN(C(=S)c2ccc(O)cc2)CC1`: the “activation (miR-122 inhibition)” value is -8.51%.

As to `CC1CCN(S(=O)(=O)c2ccc(NC(=O)Cc3cccs3)cc2)CC1`, the “activation (miR-122 inhibition)” value is 31.5%.

`COCC(=O)Nc1ccc2c(c1)[C@@H]1C[C@H](CC(=O)NCc3ccccc3)O[C@H](CO)[C@@H]1O2`: the “activation (miR-122 inhibition)” value was -10.4%.

Take `O=C(C[C@@H]1C[C@H]2c3cc(NS(=O)(=O)c4ccc(F)cc4)ccc3O[C@H]2[C@H](CO)O1)NCc1ccc(Oc2ccccc2)cc1`: the “activation (miR-122 inhibition)” value was 25.6%.

Consider `C[C@@H]1CN([C@@H](C)CO)C(=O)c2cc(N(C)C)ccc2O[C@@H]1CN(C)C(=O)Nc1ccc(F)cc1`, for which the “activation (miR-122 inhibition)” value is 4.49%.

Consider `COc1ccc(NC(=O)Nc2ccc3c(c2)CC(=O)N([C@@H](C)CO)C[C@@H](C)[C@H](CN(C)C(=O)NC(C)C)O3)cc1`, for which the “activation (miR-122 inhibition)” value is -4.79%.

In the case of `COc1ccc(NC(=O)Nc2ccc3c(c2)CC(=O)N([C@@H](C)CO)C[C@@H](C)[C@@H](CN(C)C(=O)NC(C)C)O3)cc1`, the “activation (miR-122 inhibition)” value is 0.145%.

Turning to `CC(=O)c1cccc(OCC(=O)Nc2ccccc2N2CCOCC2)c1`, the “activation (miR-122 inhibition)” value is -6.02%.

As for `COCCCn1c(=O)/c(=C\c2ccccc2OC(F)F)s/c1=C(/C#N)C(N)=O`, the “activation (miR-122 inhibition)” value is -4.42%.

Take `Cc1cc(C)c(C)c(S(=O)(=O)Nc2ccc(OCC(=O)O)cc2)c1C`: the “activation (miR-122 inhibition)” value was -10.9%.

Consider `Cc1cc(O)c(C(C)C)cc1N=Nc1ccccc1C(=O)O`, for which the “activation (miR-122 inhibition)” value was -4.09%.

Turning to `Cc1ccc(C)c(S(=O)(=O)Nc2ccc(O)c3ccccc23)c1`, the “activation (miR-122 inhibition)” value is 20.6%.

For `CC(=O)c1cccc(NC(=O)C(C)N2CCc3ccccc3C2)c1` (stereo not given), the “activation (miR-122 inhibition)” value was 11%.

As for `C=CCn1cc(C(=O)N2CCc3ccccc3C2)c(=O)c2cc(S(=O)(=O)N(CC)CC)ccc21`, the “activation (miR-122 inhibition)” value was 6.72%.

Take `Cc1ccc(C(=O)Oc2ccc(C(=S)N3CCOCC3)cc2)cc1`: the “activation (miR-122 inhibition)” value is 5.32%.

For `Cc1ccc(CN2C(=O)C(C)(C)Oc3ccc(C(=O)N4CCCCC4)cc32)cc1`, the “activation (miR-122 inhibition)” value is 13.1%.

Consider `CCc1ccc(NC(=O)CN2CCc3ccccc3C2)cc1`, for which the “activation (miR-122 inhibition)” value is -5.28%.

Regarding `CCc1cccc(NC(=O)Cc2cn(C)c3ccccc23)c1`, the “activation (miR-122 inhibition)” value is 8.83%.

For the compound `Cc1noc(C)c1NC(=O)Nc1ccc2c(c1)CC(=O)N([C@@H](C)CO)C[C@H](C)[C@@H](CN(C)Cc1ccc(Cl)c(Cl)c1)O2`, the “activation (miR-122 inhibition)” value is 10.7%.
